# In ChEMBL document CHEMBL4513216, “Probing the Open Global Health Chemical Diversity Library for Multistage-Active Starting Points for Next-Generation Antimalarials” (ACS Infect Dis, 2020):
# Screen size: about 69,000 compounds; about 8,600 (12%) showed an effect of 50% or more. What follows is part of a selection rich in strong results, with near analogues and random picks from the rest.
# System: Plasmodium berghei
# Test: Screen against P. berghei liver stage (PbLuc), transformed with Luciferase, at 10uM
# Type: functional, HepG2
# Conditions: tested at 10 uM
row,SMILES,INHIBITION [%]
1,CCOCCNc1nc(C2CCCC2)nc2c1cnn2C,2.3
2,C1CN(c2nc3c(c(NC4CC4)n2)CN(CC2CCOC2)CC3)CCO1 (centres undefined),-39.4
3,Cc1cccc(CN2C[C@@H]3[C@@H](C(=O)NCC(C)C)CCS(=O)(=O)[C@@H]3C2)c1,-41.9
4,Cc1cnc(C(=O)N2C[C@@H](NS(C)(=O)=O)[C@@H]3OCCC[C@@H]32)cn1,35.7
5,CCN(CCn1c(=O)oc2ccccc21)CC1CCOCC1,64.9
6,Cc1nnc(CN2CCN(CC(O)c3ccccc3)CC2)o1 (centres undefined),4.71
7,O=C(C1CC1)N1CCC2(COCc3cnc(N4CCOCC4)nc32)C1 (centres undefined),60.1
8,CSCC1CCCN(c2ncnc3oc(C)nc23)C1 (centres undefined),-0.532
9,CCn1cc(NC(=O)NCc2ccc(CN3CCOCC3)cc2)cn1,30.2
10,CC(C)(C)NC(=O)CNc1ccc(Br)cn1,25.4
11,O=C(NCc1nc(C2CC2)no1)N1CCOC(c2cccc(F)c2)C1 (centres undefined),53.6
12,CCC(=O)N1CCN(C(=O)Nc2cccc(C#N)c2)[C@H]2CS(=O)(=O)C[C@H]21,-2.09
13,CCOc1ccc(N2CCCN=C2NC(=O)c2ccccc2C)cc1,-11.5
14,CC(C)(C)n1ncc2c1CCCC2NCc1ccsc1 (centres undefined),50.1
15,CS(=O)(=O)CCSc1nnc(Cc2ccccc2F)o1,52.6
16,Cn1ccnc1C(NCc1csc(Br)c1)c1ccccc1 (centres undefined),51.6
17,COc1ccc(C)cc1C(C)NC(=O)CCn1cncn1 (centres undefined),19.2
18,O=c1[nH]c2cc3c(cc2cc1CN1CCCC1c1ccccn1)OCO3 (centres undefined),6.94
19,O=C(CC1CN(Cc2ccccc2)CCO1)NC1CCCC1 (centres undefined),-15.8
20,O=C(NC1CC1)c1cc(Cl)ccc1-n1cnnn1,-3.59
21,CC(=O)Nc1nc(C(=O)N2CCCCC2Cn2cccn2)cs1 (centres undefined),-27.8
22,CC1CCN(c2ccc(=O)n(CC(=O)N(C)Cc3ccccc3)n2)CC1,-17.1
23,CC(C)[C@H]1CN(Cc2nccn2C)C[C@@H]1NC(=O)CCS(C)(=O)=O,12.9

row,SMILES,INHIBITION [%]
1,CC1CN(C)CCN1C(=O)c1ccn(-c2ccccc2Cl)n1 (centres undefined),-25.6
2,Cc1oc(-c2ccsc2)nc1CNC(C)Cn1cccn1 (centres undefined),39.7
3,CC(C)(C)NC(=O)N1CCN(Cc2cccnc2)CC1,-2.93
4,CC(=O)N1CCc2ccc(NC(=O)c3cn(C)nn3)cc2C1,24.2
5,CC1CN(c2cc(CNCc3cccc4c3OCCO4)ccn2)CCO1 (centres undefined),-26.2
6,Cc1ccc2nc(C(=O)N3C[C@@H](C(=O)O)[C@H](c4ccccc4)C3)cn2c1,-46
7,CN(Cc1ccncc1)C(=O)Nc1cnn(CC2CCCO2)c1 (centres undefined),-5.53
8,O=C(N[C@@H]1CCN(Cc2ccc(F)cc2F)C[C@H]1O)c1cccnc1,-26.8
9,CCCC(=O)N1CCC(c2nn(C)c(=O)n2-c2ccccc2)CC1,28.7
10,O=C(NCCN1CCCC1)Nc1cc(C(=O)N2CCOCC2)ccc1Cl,67.5
11,CN(CC1CCCCO1)S(=O)(=O)c1cccc(C(=O)N2CCOCC2)c1 (centres undefined),1.19
12,CCn1nc(C)c(NC(=O)CN(C)C(C)c2nccs2)c1C (centres undefined),-23.4
13,c1cc(CN2CCCC(c3nnc(-c4cnccn4)o3)C2)ccn1 (centres undefined),26.8
14,CCc1ccc(C(=O)N2CCCCC2CNS(C)(=O)=O)o1 (centres undefined),-23.5
15,CSCC(=O)N1C[C@@H]2CC[C@H]1CN(Cc1ccccc1)C2,-79.7
16,CS(=O)(=O)c1cnc(CC2CC2)nc1C1CCCNC1 (centres undefined),41.7
17,CCCn1nc(C)c(C(=O)N(C)[C@@H]2CC[C@@H](N3CCCC3)[C@@H]2O)c1C,32
18,Cc1sc(C(=O)NS(C)(=O)=O)cc1-c1ccc(F)cc1,32.7
19,Cc1ccc(NC(=O)N2CCC3(CCC(C(=O)N(C)C)O3)CC2)cc1 (centres undefined),46.6
20,Cc1ccc(NC2CCN(C(=O)COC3CCCC3)CC2)nn1,-28.4
21,Cc1ccnn1CCCNC(=O)C1CCN(S(C)(=O)=O)CC1,77.7
22,Cc1ccc(CN2CCS(=O)(=O)C(C)(C)C2)cc1C,70.1
23,COCCN(C)C(=O)c1cc2c(s1)CCN2C(=O)C1CC1,37.5

row,SMILES,INHIBITION [%]
1,CC1CCN(C(=O)c2cc(NC(=O)c3ccccc3)n(C)n2)CC1,26.4
2,CC(=O)N1CCN(C(=O)CCCc2nnc(-c3ccccc3)o2)CC1,28.8
3,CC(=O)N1CCc2c(nc(N(C)C)nc2NCCCn2ccnc2C)C1,71.3
4,Cc1ccc(OCCN(C)Cc2ccc(S(=O)(=O)N(C)C)o2)cc1,47.7
5,CCSc1ccc(C(=O)N2CCCCC2C(=O)NC(C)(C)C)cn1 (centres undefined),29.7
6,CN1[C@H](Cn2cncn2)C[C@@H]2CN(Cc3cccc(C#N)c3)CC[C@@H]21,20.1
7,O=C(C1CC1)N1CCc2c(ncnc2N2CCN3CCCC3C2)C1 (centres undefined),46.6
8,COCc1nc(C(=O)N2CCCC(n3ccnc3)C2)cs1 (centres undefined),59
9,O=C(NC1CCN(C(=O)C2CCCCC2)C1)c1ccncc1Cl (centres undefined),14.1
10,Cc1nc(CN2CCN(C(=O)CCc3cccc(Cl)c3)CC2)no1,75.2
11,CC(C)(C)C(=O)NCCn1ccc(-c2ccccn2)n1,-43.7
12,Cn1cccc1C(=O)N1CCC(O)(CN2CCc3ccccc3C2)C1 (centres undefined),20.4
13,c1cc(CN2CCCCC2c2ccc(Nc3cnccn3)nc2)ccn1 (centres undefined),43.1
14,Cc1ncc(-c2ccncc2)c(C2CCCN(C(=O)c3ccno3)C2)n1 (centres undefined),18.505
15,NC(=O)c1cncc(N2CCN(Cc3cccc4nsnc34)CC2)n1,-47.8
16,CCc1ncc(C(=O)N(C)C2Cc3ccccc3C2)cn1,-98.6
17,Cn1ccnc1C1CCN(S(=O)(=O)c2ccc3oc(=O)[nH]c3c2)CC1,59.7
18,Cc1cccc(CNC(=O)c2cccnc2N)c1,44.1
19,CC(=O)N1CCN(CCNS(=O)(=O)c2cc(F)ccc2C)CC1,17.1
20,CC1CCCN(c2ccc(C(N)=O)cc2NC(=O)CC2=CCNCC2)C1 (centres undefined),56.3
21,Cc1nn(CCCNC(=O)C2CCN(S(C)(=O)=O)CC2)c(Cl)c1Cl,14.8
22,Cc1cc(N(C)CCCn2cccn2)nc(-c2cccnc2)n1,-37.2
23,O=C(C1CC1)N1CCC[C@]2(C[C@@H](OCc3ccncc3)CO2)C1,10.5
